# Assay results as given in PubChem BioAssay.
# Several values for one entry are separate records, joined by “and”; a condition that tells them apart may be missing. Equal values may be shown once. For some assays here: Measured potencies and affinities stand elsewhere. Activity calls are given as the source filed them. Unless noted, no rule for the calls is given here.
# Experiments:
# [1] = polyglutamine-triggered caspase-3 activation inhibitors, cell-based (AID 1583); details: polyglutamine-induced caspase-3 activation, cell assay; stronger effect = higher value;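 tested at 10 µM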
# [2] = suppressors of polyQ aggregation in yeast, 75Q-TubU reporter (AID 1593); details: Yeast 75Q polyglutamine aggregation reporter
# [3] = rescue of polyQ-huntingtin neuronal dysfunction in worms, whole organism, C. elegans mechanosensory neurons, N-terminal huntingtin (AID 1599); details: touch response, stronger effect = higher value
# [4] = inhibitors of mitochondrial cytochrome c release, biochemical, purified mitochondria (AID 1603); details: stronger effect = lower value;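 also: mouse liver mitochondria challenged with calcium chloride; signal normalized to the plate average as 100%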
# [5] = inhibitors of polyQ protein aggregation (AID 1604); details: polyglutamine-induced protein aggregation inhibition assay; stronger effect = higher value; tested at 2.5 µM
# [6] = enhancers of glutamate uptake in motor neurons, MN-1 cell line (AID 1612); details: MN-1 motor neuron cells, stronger effect = higher value;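 also: tested at 1 µM final; 0% = mean of DMSO vehicle wells on each plate; positive means more glutamate uptake than control and negative means less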
# [7] = suppressors of polyglutamine aggregation in yeast, 75Q-TubH (AID 1616); details: S. cerevisiae 75Q-TubH polyglutamine aggregation suppression; stronger effect = higher value
# [8] = hESC survival regulators, cell-based (AID 493140); details: human embryonic stem cell survival screen; stronger effect = higher value;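 also: cells exposed to compounds for four days before counting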
# [9] = Cy5 fluorescence interference with SSB-bound oligo, artefact control for HCV NS3 helicase inhibitor project, biochemical, NIH Clinical Collection, E. coli SSB (AID 743268)
# [10] = system: Hepatitis C virus NS3 helicase; experiment: HCV NS3 helicase inhibitors, primary screen, biochemical, fluorescence polarization, NIH Clinical Collection (AID 743270); details: NS3 helicase binding to Cy5-dT15 DNA, stronger effect = higher value, concentration not given here
# [11] = biological target: Single-stranded DNA-binding protein (Escherichia coli (strain K12)) (UniProt P0AGE0); experiment: E. coli SSB displacement from DNA, counter-screen for HCV NS3 helicase inhibitor project, biochemical, fluorescence polarization, NIH Clinical Collection (AID 743271; in the data active = inhibition above about 28%); details: stronger effect = higher value, concentration not given here
# [12] = fluorescence interference in NS3h assay format, artefact control for HCV NS3 helicase inhibitor project, biochemical, NIH Clinical Collection (AID 743272); details: fluorescence interference counterscreen, stronger effect = lower value;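 also: HCV NS3 helicase with a Cy5 labelled single stranded DNA probe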
# [13] = modulation of C. elegans fzo-1 (AID 1259413);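 also: fzo-1 mutant C. elegans worms in liquid wells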; details: C. elegans fzo-1 modulator screen, mean read-out; stronger effect = higher value
# [14] = biological target: NAD(+) hydrolase SARM1 (Homo sapiens) (UniProt Q6SZW1); experiment: SARM1 TIR NADase inhibitors, cell lysate, NAD-Glo luminescence (AID 1508614;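 active = compound whose remaining NAD level is above about 45 nM, limit read from the data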;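 also: higher remaining NAD means stronger inhibition of SARM1 NADase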); details: SAM-TIR HEK293T lysate NADase, at 1 µM, stronger effect = higher value
# Sequence of NAD(+) hydrolase SARM1 (Homo sapiens) (Q6SZW1 whole entry, looked up, the tested form may be a part): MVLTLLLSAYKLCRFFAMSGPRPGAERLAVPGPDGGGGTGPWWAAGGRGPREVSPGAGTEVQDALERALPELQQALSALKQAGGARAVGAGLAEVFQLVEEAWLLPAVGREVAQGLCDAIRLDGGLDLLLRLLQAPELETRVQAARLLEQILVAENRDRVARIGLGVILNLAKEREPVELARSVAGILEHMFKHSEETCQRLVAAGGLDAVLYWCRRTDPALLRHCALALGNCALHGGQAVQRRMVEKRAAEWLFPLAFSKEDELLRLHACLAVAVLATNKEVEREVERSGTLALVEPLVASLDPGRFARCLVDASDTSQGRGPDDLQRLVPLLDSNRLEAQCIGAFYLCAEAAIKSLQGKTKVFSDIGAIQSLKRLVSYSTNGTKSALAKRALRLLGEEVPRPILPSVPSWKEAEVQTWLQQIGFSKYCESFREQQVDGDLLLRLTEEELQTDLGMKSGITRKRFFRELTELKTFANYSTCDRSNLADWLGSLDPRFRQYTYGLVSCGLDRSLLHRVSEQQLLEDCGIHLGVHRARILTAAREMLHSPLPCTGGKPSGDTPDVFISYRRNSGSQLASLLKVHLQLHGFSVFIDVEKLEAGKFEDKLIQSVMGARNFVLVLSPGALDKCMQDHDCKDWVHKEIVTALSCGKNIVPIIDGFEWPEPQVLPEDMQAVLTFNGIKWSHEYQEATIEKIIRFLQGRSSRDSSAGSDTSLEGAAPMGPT
# [15] = biological target: Mitogen-activated protein kinase 7 (Homo sapiens) (UniProt Q13164); experiment: ERK5 transactivation activators in reporter cells, primary screen, cell-based, HTS (AID 1508626;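 active = luciferase signal above three times the same-plate solvent-only control wells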;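 also: luciferase driven by Gal4-ERK5 fusion binding five Gal4 sites before minimal TATA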); details: HeLa Gal4-ERK5 transactivation, 18 h, at 5 µM, stronger effect = higher value
# Sequence of Mitogen-activated protein kinase 7 (Homo sapiens) (Q13164 whole entry, looked up, the tested form may be a part): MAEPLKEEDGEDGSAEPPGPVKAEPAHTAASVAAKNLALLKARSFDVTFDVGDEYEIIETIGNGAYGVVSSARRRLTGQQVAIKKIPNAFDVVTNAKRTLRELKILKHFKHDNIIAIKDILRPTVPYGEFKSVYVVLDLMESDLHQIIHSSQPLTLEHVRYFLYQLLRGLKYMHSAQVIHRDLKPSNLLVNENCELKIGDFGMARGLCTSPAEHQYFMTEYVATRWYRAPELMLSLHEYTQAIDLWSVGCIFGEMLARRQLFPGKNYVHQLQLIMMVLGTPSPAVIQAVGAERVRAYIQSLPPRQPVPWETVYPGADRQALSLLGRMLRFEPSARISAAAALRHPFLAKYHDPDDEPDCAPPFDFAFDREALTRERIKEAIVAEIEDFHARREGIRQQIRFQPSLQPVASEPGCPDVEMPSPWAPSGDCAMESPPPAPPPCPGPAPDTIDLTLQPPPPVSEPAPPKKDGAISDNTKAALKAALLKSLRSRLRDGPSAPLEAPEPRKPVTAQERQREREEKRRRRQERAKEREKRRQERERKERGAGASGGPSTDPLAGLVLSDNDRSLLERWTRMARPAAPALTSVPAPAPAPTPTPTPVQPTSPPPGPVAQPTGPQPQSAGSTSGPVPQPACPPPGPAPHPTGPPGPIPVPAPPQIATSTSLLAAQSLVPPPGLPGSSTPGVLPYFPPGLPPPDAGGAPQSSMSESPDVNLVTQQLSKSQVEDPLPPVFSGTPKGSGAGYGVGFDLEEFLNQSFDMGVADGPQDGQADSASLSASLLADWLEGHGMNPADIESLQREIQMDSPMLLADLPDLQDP
# [16] = viability rescue of complex I mutant cybrids, primary screen, cell-based, galactose medium, ATP luminescence (AID 1645843;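 active = z-score of at least 1.8 in each of two replicates, scored against plate mean and spread of sample wells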;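 also: positive z means more ATP and so rescue of galactose-driven cybrid death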); details: complex I mutant cybrid cells, 72 h, stronger effect = higher value
# R275C/beta2Delta = experiment: modulators of BK channel variants, profiling panel, selectivity assay, cell-based, U2OS BacMam, thallium flux, beta subunits (AID 1259406;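 active = thallium flux through the channel raised or lowered by more than 3 SD from vehicle-only wells, actives on both sides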;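 also: initial slope of Thallos dye fluorescence rise after thallium is added; log ratio against the mean of 0.3% DMSO vehicle wells on the same plate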); details: at 30 µM
# R275C/beta4 = experiment: as above; details: at 30 µM
# R275C/Slo1WT/beta2 = experiment: as above; details: at 30 µM
SMILES,inhibition [1] [%],score [2],rescue above control [3],cytochrome c release ratio [4],inhibition of aggregation [5] [%],glutamate uptake change [6] [%],aggregation suppression score [7],survival [8],fluorescence ratio [9],inhibition [10],inhibition [11],fluorescence ratio [12],mean signal [13],remaining NAD [14],luciferase signal [15],z-score [16],log fold change Tl+ flux (R275C/beta2Delta),log fold change Tl+ flux (R275C/beta4),log fold change Tl+ flux (R275C/Slo1WT/beta2)
CSc1ccc2c(c1)N(CCC1CCCCN1C)c1ccccc1S2 (stereo not drawn),43.3,0.94,0,0.4,7.32,-2.39,0.91,2.08 (inactive),1.05 (inactive),-5% (inactive),0.29% (inactive),0.85 (inactive),275 (inactive),10 nM (inactive),40 AU (inactive),-1.38 (inactive) and -1.5 (inactive) and -2.41 (inactive),-0.136 (active),0.753 (active),-0.146 (active)
CCCCC1=NC2(CCCC2)C(=O)N1Cc1ccc(-c2ccccc2-c2nn[nH]n2)cc1,–,–,–,–,–,–,–,–,1.06 (inactive),-3.56% (inactive),3.75% (inactive),1.03 (inactive),269 (inactive),10 nM (inactive),56 AU (inactive),1.65 (inactive),0.104 (active),0.051 (inactive),0.0476 (inactive)
CCOC(=O)[C@H](CCc1ccccc1)N[C@@H](C)C(=O)N1Cc2ccccc2C[C@H]1C(=O)O,20.2,1.04,4.28,0.82,37.2,3.41,1.35,–,1.02 (inactive),-8.64% (inactive),-0.48% (inactive),1.04 (inactive),206 (inactive),10 nM (inactive),64 AU (inactive),0.72 (inactive) and 0.435 (inactive),0.0266 (inactive),0.0169 (inactive),0.0209 (inactive)
CCN(CC)CCOC(=O)c1ccc(N)cc1,9.09,1.48,-15,1.16,23.9,22.4,1.46,15.7 (inactive),1.06 (inactive),-3.18% (inactive),0.29% (inactive),0.92 (inactive),231 (inactive),10 nM (inactive),92 AU (inactive),0.17 (inactive) and -0.015 (inactive),0.0278 (inactive),-0.0586 (inactive),-0.013 (inactive)
CC(=O)CCCCn1c(=O)c2c(ncn2C)n(C)c1=O,49.3,1.37,-11.6,0.83,60.9,-0.27,1.44,14.1 (inactive),1.01 (inactive),-5.15% (inactive),-2.41% (inactive),1 (inactive),250 (inactive),10 nM (inactive),88 AU (inactive),0.465 (inactive) and 0.86 (inactive) and 0.55 (inactive),0.00216 (inactive),-0.0339 (inactive),-0.000483 (inactive)
CC(C)[N+](C)(CCOC(=O)C1c2ccccc2Oc2ccccc21)C(C)C,8.5,0.96,2.24,0.77,58.5,-0.12,1.09,4.92 (inactive),1.03 (inactive),-1.36% (inactive),0.29% (inactive),0.96 (inactive),251 (inactive),10 nM (inactive),48 AU (inactive),0.295 (inactive) and 0.02 (inactive),-0.014 (inactive),-0.0395 (inactive),-0.0246 (inactive)
CC(N=C(NC#N)Nc1ccncc1)C(C)(C)C (stereo not drawn),–,–,–,–,–,–,–,59.8 (inactive),0.97 (inactive),-0.22% (inactive),1.97% (inactive),0.95 (inactive),282 (inactive),10 nM (inactive),64 AU (inactive),0.04 (inactive) and -0.155 (inactive) and 0.65 (inactive),-0.00406 (inactive),-0.0193 (inactive),-0.0219 (inactive)
CC[N+](C)(C)c1cccc(O)c1,0.97,1.45,-4.06,0.79,49.4,-4.41,1.27,20.2 (inactive),1.03 (inactive),-1.36% (inactive),0.29% (inactive),0.96 (inactive),239 (inactive),10 nM (inactive),68 AU (inactive),0.66 (inactive) and 0.015 (inactive),0.0107 (inactive),-0.0318 (inactive),0.00666 (inactive)
O=C1NC(=O)C(c2ccccc2)(c2ccccc2)N1,5.01,1.42,6.5,0.9,62.8,-8.41,1.74,–,1.01 (inactive),-2.27% (inactive),-2% (inactive),1 (inactive),250 (inactive),10 nM (inactive),68 AU (inactive),0.08 (inactive) and 1.09 (inactive) and 0.395 (inactive),0.0126 (inactive),-0.0221 (inactive),0.0271 (inactive)
CN(C)CCOC(C)(c1ccccc1)c1ccccn1 (stereo not drawn),9.79,1.23,-5.3,0.7,77,7.08,1.46,6.42 (inactive),1.04 (inactive),-0.4% (inactive),-0.87% (inactive),1.06 (inactive),230 (inactive),10 nM (inactive),124 AU (inactive),0.14 (inactive) and -0.05 (inactive) and 0.35 (inactive),-0.00567 (inactive),0.0164 (inactive),0.0279 (inactive)
